Test systems include HCT-15 colon; HT29 colon; SNB-75 CNS; SNB-19 CNS; U251 CNS; PC-3 prostate; SK-MEL-5 melanoma; UACC-62 melanoma; LOX IMVI melanoma; SK-MEL-28 melanoma; SK-MEL-2 melanoma; EKVX NSCLC; SN12C renal; UO-31 renal; TK-10 renal; ACHN renal; CAKI-1 renal; A498 renal; CCRF-CEM leukemia; MOLT-4 leukemia.
Holding throughout (experiment): NCI-60 one-dose screen, 48 h (100 = growth as untreated, 0 = no growth, -100 = all killed)
Details in all cases: 10 µM unless noted

This is part of a sample that, as a whole, favours compounds with a hit. Of some 83,000 tested, about 20% had one in any assay.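 Cell lines were cultured in 96-well plates, exposed to a single compound concentration, and assessed for percent growth 48 hours later.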 Unmarked numbers belong to inactive results. Active and inactive are the calls of the source. Rule for the calls: active = growth percent below 10; inactive = the rest.

On to `CCOC(=O)c1ccc[nH]1`, for which the growth in the assay with HCT-15 colon is 93.9%; with HT29 colon, 106%; in the assay on SNB-75 CNS, 84.2%; with SNB-19 CNS, 99.4%; in the assay with U251 CNS, 96.6%; in the assay on PC-3 prostate, 91.8%. Further, the growth with SK-MEL-5 melanoma was 98.4%; in the assay on UACC-62 melanoma it was 103%; with LOX IMVI melanoma, 94.1%; with SK-MEL-28 melanoma, 115%; in the assay on SK-MEL-2 melanoma it was 99.3%; with EKVX NSCLC, 97.1%. For the same molecule, the growth with SN12C renal is 105%; in the assay with UO-31 renal it was 91.8%; in the assay with TK-10 renal it was 98.3%; in the assay with ACHN renal, 90.4%; with CAKI-1 renal it was 74.3%; in the assay on A498 renal, 101%. For the same molecule, the growth was 92.1% in the assay on CCRF-CEM leukemia and 102% in the assay on MOLT-4 leukemia.
Regarding `COc1ccc(-c2nc(SCC(=O)Nc3nc4ccc(C)cc4s3)[nH]c(=O)c2C#N)cc1OC`, the growth in the assay with HCT-15 colon is 104%; in the assay with HT29 colon, 107%; in the assay on SNB-75 CNS it was 60.4%; in the assay on SNB-19 CNS it was 101%; with U251 CNS, 104%; in the assay with PC-3 prostate, 93.2%. In addition, the growth in the assay with SK-MEL-5 melanoma is 97.7%; in the assay with UACC-62 melanoma, 94.4%; with LOX IMVI melanoma it was 90.4%; in the assay on SK-MEL-28 melanoma, 108%; in the assay with SK-MEL-2 melanoma it was 115%; in the assay on EKVX NSCLC, 97%. For the same molecule, the growth with SN12C renal is 95.9%; in the assay with UO-31 renal, 61%; with TK-10 renal, 164%; in the assay with ACHN renal, 96.3%; with CAKI-1 renal, 74.7%; with A498 renal it was 102%. In addition, the growth in the assay on CCRF-CEM leukemia was 110%; with MOLT-4 leukemia, 99.4%.
On to `CCOC(=O)CC[C@H](NC(=O)c1ccc(N(C)Cc2cnc3nc(N)nc(N)c3n2)c2ccccc12)C(=O)OCC`, for which the growth in the assay on HCT-15 colon was 30%; with HT29 colon, 12.5%; in the assay on SNB-75 CNS it was 76%; in the assay with SNB-19 CNS it was 33.7%; with U251 CNS, 33%; in the assay on PC-3 prostate it was 24.3%. Further, the growth in the assay with SK-MEL-5 melanoma is 23.4%; in the assay with UACC-62 melanoma, 18.5%; with LOX IMVI melanoma it was 17.6%; in the assay with SK-MEL-28 melanoma, 47.8%; in the assay with SK-MEL-2 melanoma, 51.9%; in the assay with EKVX NSCLC, 75.2%. Also, the growth with SN12C renal is 35.6%; in the assay on UO-31 renal, 20.9%; in the assay with TK-10 renal it was 43.8%; with ACHN renal it was 25%; in the assay on CAKI-1 renal it was 24.1%; in the assay on A498 renal, 35.1%. For the same molecule, the results for the growth with CCRF-CEM leukemia and in the assay on MOLT-4 leukemia were 10.5% and 24.8%, respectively.
For the molecule `ClC(Cl)c1nc(-c2ccccc2)n2nc(-c3ccccc3)cc2n1`, the growth is -16% (active) in the assay on HCT-15 colon; 1.24% (active) in the assay on HT29 colon; -37.5% (active) in the assay with SNB-75 CNS; 6.64% (active) in the assay on SNB-19 CNS; -14.9% (active) in the assay with U251 CNS; 17.2% in the assay with PC-3 prostate. Also, the growth in the assay on SK-MEL-5 melanoma is 84.4%; in the assay with UACC-62 melanoma, 68.4%; in the assay with LOX IMVI melanoma it was 72.1%; in the assay on SK-MEL-28 melanoma it was 25.5%; in the assay with SK-MEL-2 melanoma it was 72.1%; with EKVX NSCLC it was -22.1% (active). Besides, the growth in the assay on SN12C renal was 58.7%; in the assay on UO-31 renal, 3.46% (active); with TK-10 renal it was 0.776% (active); in the assay on ACHN renal, -57% (active); with CAKI-1 renal it was -34.7% (active); in the assay on A498 renal, -26.5% (active). Moreover, the growth with CCRF-CEM leukemia is 63.3%; in the assay with MOLT-4 leukemia it was 30.8%.
`Cn1c(C#N)ccc1-c1ccc(F)c(NC(=O)c2ccc(F)cc2)c1`: the growth in the assay with HCT-15 colon was 66.6%; with HT29 colon it was 47.5%; in the assay on SNB-75 CNS, 71.4%; in the assay on SNB-19 CNS, 84.1%; in the assay on U251 CNS it was 73.4%; in the assay with PC-3 prostate, 80.9%. Besides, the growth was 75.9% in the assay on SK-MEL-5 melanoma; 60.8% with UACC-62 melanoma; 69.8% in the assay on LOX IMVI melanoma; 86.5% in the assay on SK-MEL-28 melanoma; 60.3% in the assay with SK-MEL-2 melanoma; 82.2% with EKVX NSCLC. The growth was 82.2% in the assay with SN12C renal; 64% in the assay on UO-31 renal; 86% in the assay on TK-10 renal; 84.4% with ACHN renal; 73.9% with CAKI-1 renal; 73.3% with A498 renal. Also, the growth in the assay with CCRF-CEM leukemia is 68.8%; in the assay on MOLT-4 leukemia, 47.6%.
Consider `C=C(c1ccc(C(=O)O)c(F)c1)c1cc2c(cc1C)C(C)(C)CCC2(C)C`, for which the growth is 80.9% in the assay with HCT-15 colon; 97.9% in the assay on HT29 colon; 74.3% in the assay on SNB-75 CNS; 86.8% in the assay with SNB-19 CNS; 75.4% with U251 CNS; 72.5% with PC-3 prostate. Also, the growth is 74% in the assay on SK-MEL-5 melanoma; 83.5% in the assay with UACC-62 melanoma; 93.9% in the assay with LOX IMVI melanoma; 89.9% with SK-MEL-28 melanoma; 89.4% in the assay on SK-MEL-2 melanoma; 75.6% in the assay with EKVX NSCLC. Also, the growth with SN12C renal was 85.4%; in the assay with UO-31 renal, 92.6%; in the assay with TK-10 renal it was 102%; in the assay with ACHN renal, 79%; with CAKI-1 renal, 81.4%; with A498 renal it was 95.8%. Further, the growth in the assay on CCRF-CEM leukemia is 86.8%; in the assay with MOLT-4 leukemia, 82.4%.
Turning to `COc1ccc(-c2cc(C(=O)N3N=C(c4ccc(N)cc4)CC3c3ccc(Cl)cc3)c3cc(OC)ccc3n2)cc1` (stereo not given), the growth in the assay with HCT-15 colon was 22.4%; in the assay on HT29 colon, 45.1%; with SNB-75 CNS it was 87.3%; in the assay on SNB-19 CNS, 92.6%; with U251 CNS, 74.9%; with PC-3 prostate it was 22.9%. Moreover, the growth is 88% in the assay with SK-MEL-5 melanoma; 49% in the assay on UACC-62 melanoma; 39% in the assay with LOX IMVI melanoma; 48% in the assay with SK-MEL-28 melanoma; 88.5% in the assay with SK-MEL-2 melanoma; 88.1% with EKVX NSCLC. The growth with SN12C renal is 84.5%; with UO-31 renal, 57%; with TK-10 renal, 101%; in the assay with ACHN renal, 47%; in the assay with CAKI-1 renal, 90.5%; in the assay with A498 renal, 87.8%. Also, the growth is 23.1% with CCRF-CEM leukemia and 32.5% in the assay on MOLT-4 leukemia.

Source of the values: PubChem BioAssay (NCI).
